# High-throughput results as filed in PubChem.
# beta cell repl – MIN6 beta-cell proliferation induction; MIN6 cells proliferation, ATPlite luminescence, 48 h; cells starved in 0.2% serum; 100% = growth in 10% serum; proliferation, % at 10 µM; hit rate 0.29% among 330,000; AID 2380;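 active = compounds whose signal lies at least 3.5 SD above the mean of all wells on their plate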
# Myeloid diff MLP – compounds promoting myeloid differentiation; hit rate 1% among 360,000; ER-HoxA9 myeloid progenitors, lysozyme-GFP differentiation, flow cytometry; AID 624256; calls only at 10 µM;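 active = normalized GFP-positive differentiation at or above the plate's own cutoff, the solvent-only control mean plus 3 SD; inconclusive = no clear call, values can overlap the other calls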;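 note: cells exposed to compound for four days before flow analysis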
# ABCB6 inh MLPCN – human ABCB6 transporter inhibition; K562-ABCB6 porphyrin accumulation, flow cytometry, 1 h; stronger effect = lower value; fluorescence ratio to DMSO, % at 10 µM; hit rate 0.19% among 360,000; AID 602162;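 active = fluorescence ratio to DMSO below 75%, the collection mean minus 3 SD; inconclusive = too few cells collected in the well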;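 note: signal is porphyrin accumulated inside mitochondria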
# Target sequence (Q9NP58 whole entry, looked up): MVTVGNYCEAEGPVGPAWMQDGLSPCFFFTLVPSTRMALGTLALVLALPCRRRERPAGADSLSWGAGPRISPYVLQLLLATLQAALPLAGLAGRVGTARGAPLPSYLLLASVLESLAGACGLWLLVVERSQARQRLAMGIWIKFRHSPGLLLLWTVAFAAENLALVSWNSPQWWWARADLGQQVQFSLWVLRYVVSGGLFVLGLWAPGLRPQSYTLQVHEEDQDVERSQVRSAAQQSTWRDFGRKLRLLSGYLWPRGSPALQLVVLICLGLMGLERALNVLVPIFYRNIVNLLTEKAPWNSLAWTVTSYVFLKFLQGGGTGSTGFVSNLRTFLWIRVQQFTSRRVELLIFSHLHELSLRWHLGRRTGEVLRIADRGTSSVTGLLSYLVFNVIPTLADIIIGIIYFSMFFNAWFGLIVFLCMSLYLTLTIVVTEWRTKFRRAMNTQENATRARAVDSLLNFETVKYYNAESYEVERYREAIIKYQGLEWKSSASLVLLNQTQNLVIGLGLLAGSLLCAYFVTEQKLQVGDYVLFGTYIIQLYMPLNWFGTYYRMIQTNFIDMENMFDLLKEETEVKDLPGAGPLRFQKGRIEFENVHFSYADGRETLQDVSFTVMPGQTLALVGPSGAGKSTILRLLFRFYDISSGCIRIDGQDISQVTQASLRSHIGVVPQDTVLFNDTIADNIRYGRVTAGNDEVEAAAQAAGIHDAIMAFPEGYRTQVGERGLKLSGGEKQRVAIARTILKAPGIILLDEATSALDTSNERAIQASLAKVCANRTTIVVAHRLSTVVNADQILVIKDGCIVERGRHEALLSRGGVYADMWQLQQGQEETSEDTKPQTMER
# H9c2 protect – myocardial damage modulation in H9c2 cells | H9c2 cardiomyocytes, H2O2 injury protection, ATPLite, 2 h | protection from H2O2 cell death, % at 20 µM | hit rate 0.63% among 360,000 | AID 588492;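 active = compounds giving at least 50% protection of heart cells from peroxide-induced death in the single-dose screen, raw or plate-pattern-corrected value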
# hiPSC survival – hiPSC single-cell survival enhancement. ATPlite luminescence; 100% = ROCK inhibitor wells, 0% = DMSO. survival enhancement, % at 20 µM. hit rate 0.044% among 360,000. AID 602274; in the data active = survival enhancement above about 18%;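 note: cells exposed to compounds for 16 hours before the ATP read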
# A number is an active result; – = inactive; ? = inconclusive; · = not tested or not shown; + = active, no number. An excerpt weighted towards active compounds, which were near 2.2% of everything screened.
SMILES,beta cell repl,Myeloid diff MLP,ABCB6 inh MLPCN,H9c2 protect,hiPSC survival
Cc1ccc(N2C(=O)CC3(CCCC3)CC2=O)cc1,–,–,–,–,–
N#C/C(=C\c1ccc(O)c(O)c1)C(=O)NCCc1ccccc1,–,–,–,77,–
CC(=O)Nc1cc2c(cc1[N+](=O)[O-])-c1ccccc1C2O (centres undefined),·,–,–,–,–
CCOC(=O)c1[nH]c2ccc(F)cc2c1NC(=O)CCN1CCOCC1,–,–,–,–,–
N#C/C(=C\c1ccc(N2CCOCC2)o1)C(=O)Nc1ccc(O)cc1,–,+,–,–,–
COc1cc(C(=O)NCC(=O)N/N=C/c2ccccn2)cc(OC)c1OC,–,–,–,–,–
CCC(CN(C)C)Oc1cc(NCc2ccccc2)c2ncn(C(C)C)c2c1 (centres undefined),–,+,–,–,–
Cc1c(C(=O)NCc2ccccc2CN2CCCC2)oc2ccccc12,–,–,–,–,–
O=C(CCc1nc2ccccc2c(=O)[nH]1)Nc1cccc(S(=O)(=O)N2CCCCC2)c1,–,–,–,–,–
CC(C)c1[nH]c(=O)c(C#N)c2c1CSC(C)(C)C2,–,–,–,–,–
COc1ccc(CCC(=O)NC2CCC(C)CC2)cc1 (centres undefined),–,+,–,–,–
CN=C(Nc1cccnc1)c1ccccc1,–,–,–,–,–
O=c1[nH]c(SCc2n[nH]c(=S)n2-c2ccccc2)nc2sc3c(c12)CCC3,–,–,–,62,–
C/C(=N\NC(=O)CN(c1ccccc1)S(C)(=O)=O)c1ccccc1O,–,–,–,59,–
O=C(/C=C/c1cccc2ccccc12)c1ccncc1,·,–,–,–,–
Cc1coc2c1c(C)cc1oc(=O)c(CC(=O)NCC(=O)NCC(=O)O)c(C)c12,–,–,–,–,–
CCN(CC)CCOC(=O)c1ccc(N/C=C(/C#N)c2nc(-c3cccc(OC)c3)cs2)cc1,–,–,–,–,–
COc1cccc(CC2(CO)CCCN(Cc3cn[nH]c3-c3ccccc3)C2)c1 (centres undefined),–,+,–,–,–
COc1cc(NS(=O)(=O)c2ccc(C)cc2)c2c(c1N)C(=O)c1ccccc1C2=O,·,+,–,–,–
COc1cc(/C=N/NC(=O)c2ccc(CSc3nc4ccccc4[nH]3)cc2)ccc1O,–,–,–,52,–
O=C(Nc1cccc(Cl)c1)N1CCN(C2c3ccccc3-c3ccccc32)CC1,–,–,–,–,–
N#C/C(=C\c1ccccn1)c1nc2ccccc2s1,–,+,–,–,–
CCOC(=O)c1nc(Nc2ccc(C(C)=O)cc2)c2ccccc2n1,–,–,–,82,–
CC1CCCN(S(=O)(=O)c2ccc(C(=O)Nc3nnc(-c4ccccc4Cl)o3)cc2)C1 (centres undefined),–,+,–,–,–
O=C1C2C3C=CC(CC3)C2C(=O)N1c1cccc(Br)c1 (centres undefined),–,–,–,76,–
SMILES,beta cell repl,Myeloid diff MLP,ABCB6 inh MLPCN,H9c2 protect,hiPSC survival
CC1=C(C(=O)Nc2cccc(C(=O)NC3CCCC(C)C3C)c2)SCCO1 (centres undefined),–,+,–,–,–
Cc1cc(C)c(OCC(O)CNC(C)(C)C)c(C)c1 (centres undefined),–,–,–,–,–
Cc1c(N2C(=O)c3cccc4cccc(c34)C2=O)c(=O)n(-c2ccccc2)n1C,–,–,–,–,–
O=C(CSc1ncnc2nc[nH]c12)N1CCN(c2ccccc2)CC1,–,+,–,–,–
O=C(NN=Cc1cccc([N+](=O)[O-])c1)c1cc(-c2cccnc2)nc2ccccc12,–,–,–,51,–
O=C(NNC1=NCCC1)C1CC1,–,+,–,–,–
OCC(O)C1OC(Nc2ccc(Cl)cc2)C(O)C1O (centres undefined),–,+,–,–,–
CCOC(=O)NC(=S)Nc1cccc(C)n1,·,–,–,–,–
CCN(CC)c1ccc(/C=C2\C(=N)N3N=C(CC(=O)N4CCOCC4)SC3=NC2=O)cc1,–,+,–,–,–
O=[N+]([O-])c1ccc(NCCOc2ccccc2Cl)nc1,–,+,–,–,–
CC1(C)CC(=O)C(C=Nc2ccc(O)c(N=CC3=C(O)CC(C)(C)CC3=O)c2)=C(O)C1,–,–,–,–,–
CCn1c(COc2cccc(C)c2C)nnc1SCC(=O)Nc1cc(C)on1,–,–,–,–,–
CN1CCN(c2nc3c(c(=O)[nH]c(=O)n3C)n2Cc2cccc(Br)c2)CC1,–,–,–,–,–
OCC(O)CN1CCN(c2ccccc2)CC1 (centres undefined),–,+,–,–,–
Cc1[nH]c2ccccc2c1/C=C/c1cc[n+](C)cc1,·,+,–,–,–
COc1ccc(OC)c(N/C(=N/C(=S)Nc2ccccc2)Nc2nc(C)cc(C)n2)c1,–,+,–,–,–
OCCC1CN(Cc2cnn(-c3ccc(F)cc3)c2)CCN1Cc1ccsc1 (centres undefined),–,–,–,–,–
CCCC(CCC)c1nc2ccncc2[nH]1,–,–,–,–,–
c1ccc2nc3c(nc2c1)CCc1nonc1-3,–,–,–,–,–
COc1cc(/C=C(\C#N)c2nc3ccccc3[nH]2)ccc1Oc1ccc([N+](=O)[O-])cn1,–,–,–,76,–
O=C(CNS(=O)(=O)c1ccccc1)OCC(=O)c1c[nH]c2ccccc12,–,+,–,–,–
CC(=O)c1c(C)[nH]c(C(=O)CSc2nc3ccccc3c(=O)n2CCCN2CCOCC2)c1C,–,–,–,–,–
Cc1nc2ccccc2c2oc(C(=O)Nc3ccc4c(c3)OCCO4)cc12,–,–,–,100,–
CCNC(=O)CC1C(=O)N(c2ccc(F)cc2)C(=O)N1Cc1ccc(OC)cc1 (centres undefined),–,–,–,–,–
O=C(c1ccc2c(Cl)c3c(nc2c1)CCCC3)N1CCC(N2CCCCC2)CC1,–,–,–,–,–
SMILES,beta cell repl,Myeloid diff MLP,ABCB6 inh MLPCN,H9c2 protect,hiPSC survival
CCN(CC)c1ccc(/C=C(/C#N)c2nc3ccc(C)cc3[nH]2)c(OC(C)C)c1,–,+,–,–,–
CCCOc1cc(N(CC)CC)ccc1/C=C(/C#N)c1nc2ccc(C)cc2[nH]1,–,?,–,–,–
Nc1cccc2c(O)cccc12,–,+,–,–,–
CCN1C(=O)/C(=C/C=C2\N(CC)c3cc(S(=O)(=O)N(C)C)ccc3N2c2ccccc2)SC1=S,–,+,–,–,–
OC(COc1ccc(Cl)cc1Cl)Cn1ccnc1 (centres undefined),–,–,–,–,–
COc1ccc(C2CC(c3ccccc3)=NN2C(=O)COC(=O)c2cccc(O)c2)cc1 (centres undefined),–,–,–,–,–
Cc1cc(C)c(C#N)c(SCC(=O)c2ccccc2)n1,–,–,–,–,–
